Measurements reported in PubChem BioAssay (NCI).
The panel holds about 83,000 compounds, 20% with a hit somewhere; the sample as a whole holds those more often.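 96-well plates, one dose, 48 hours. Percent growth reported; active if below 10.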 The source made the active and inactive calls.

Assays:
Assay in all cases: NCI-60 one-dose screen, 48 h (100 = growth as untreated, 0 = no growth, -100 = all killed)
Settings in all cases: 10 µM unless noted
SK-MEL-2 melanoma = tested on: SK-MEL-2 melanoma
SN12C renal = tested on: SN12C renal
UO-31 renal = tested on: UO-31 renal
TK-10 renal = tested on: TK-10 renal
ACHN renal = tested on: ACHN renal
A498 renal = tested on: A498 renal
CCRF-CEM leukemia = tested on: CCRF-CEM leukemia
MOLT-4 leukemia = tested on: MOLT-4 leukemia
SR leukemia = tested on: SR leukemia
RPMI-8226 leukemia = tested on: RPMI-8226 leukemia
OVCAR-8 ovarian = tested on: OVCAR-8 ovarian
OVCAR-5 ovarian = tested on: OVCAR-5 ovarian
OVCAR-4 ovarian = tested on: OVCAR-4 ovarian
SK-OV-3 ovarian = tested on: SK-OV-3 ovarian
IGROV1 ovarian = tested on: IGROV1 ovarian
OVCAR-3 ovarian = tested on: OVCAR-3 ovarian
HS 578T breast = tested on: HS 578T breast
NCI/ADR-RES ovarian = tested on: NCI/ADR-RES ovarian
T-47D breast = tested on: T-47D breast

Measured: growth

CCOCc1nc2ccccc2c(=O)[nH]1
inactive: SK-MEL-2 melanoma 113% | SN12C renal 98% | UO-31 renal 92.9% | TK-10 renal 102% | ACHN renal 105% | A498 renal 105% | CCRF-CEM leukemia 97.1% | MOLT-4 leukemia 105% | SR leukemia 103% | RPMI-8226 leukemia 102% | OVCAR-8 ovarian 103% | OVCAR-5 ovarian 106% | OVCAR-4 ovarian 113% | SK-OV-3 ovarian 108% | IGROV1 ovarian 96.6% | OVCAR-3 ovarian 109% | HS 578T breast 93.8% | NCI/ADR-RES ovarian 103% | T-47D breast 105%

C=C1C(=O)O[C@H]2[C@H]1CC/C(COC(=O)CCCCCCC(=O)OC/C1=C/CC[C@@]3(C)O[C@H]3[C@H]3OC(=O)C(=C)[C@@H]3CC1)=C\CC[C@@]1(C)O[C@@H]21
active: SN12C renal 6.29% | UO-31 renal -21.8% | TK-10 renal -5.79% | ACHN renal -38.6% | CCRF-CEM leukemia 4.54% | MOLT-4 leukemia 2.4% | SR leukemia -2.74% | RPMI-8226 leukemia 2.81% | OVCAR-8 ovarian -18.7% | OVCAR-3 ovarian -3.87% | T-47D breast -18.1%
inactive: SK-MEL-2 melanoma 84.6% | A498 renal 96.3% | OVCAR-5 ovarian 61% | OVCAR-4 ovarian 42.3% | SK-OV-3 ovarian 94.6% | IGROV1 ovarian 11.2% | HS 578T breast 27.2% | NCI/ADR-RES ovarian 46.6%

C[C@@H]1C(=O)[C@@H]2C[C@@H](O)[C@@H](O)C[C@]2(C)[C@H]2CC[C@@]3(C)C(=C12)CC[C@@H]3[C@@](C)(O)[C@H](O)CCC(C)(C)O
inactive: SK-MEL-2 melanoma 108% | SN12C renal 104% | UO-31 renal 89% | TK-10 renal 95.9% | ACHN renal 117% | A498 renal 67.2% | CCRF-CEM leukemia 89.5% | MOLT-4 leukemia 87.3% | SR leukemia 97.4% | RPMI-8226 leukemia 105% | OVCAR-8 ovarian 94.7% | OVCAR-5 ovarian 112% | OVCAR-4 ovarian 114% | SK-OV-3 ovarian 103% | IGROV1 ovarian 113% | OVCAR-3 ovarian 102% | HS 578T breast 99.3% | NCI/ADR-RES ovarian 110% | T-47D breast 95.5%

C=C(C)[C@@H]1CC[C@]2(C(=O)OCCCC[P+](c3ccccc3)(c3ccccc3)c3ccccc3)CC[C@]3(C)[C@H](CC[C@@H]4[C@@]5(C)CC[C@H](OC(=O)C(Cl)Cl)C(C)(C)[C@@H]5CC[C@]43C)[C@@H]12
inactive: NCI/ADR-RES ovarian 52.7%
active: SK-MEL-2 melanoma -67.5% | SN12C renal -62.2% | UO-31 renal -51% | TK-10 renal -36.2% | ACHN renal -39.6% | A498 renal -58.9% | MOLT-4 leukemia -45% | SR leukemia -34% | RPMI-8226 leukemia -40% | OVCAR-8 ovarian -1.54% | OVCAR-5 ovarian -1.72% | OVCAR-4 ovarian -0.103% | SK-OV-3 ovarian -5.89% | IGROV1 ovarian -23.3% | OVCAR-3 ovarian -42.7% | HS 578T breast -0.621% | T-47D breast -14.3%

CCCCc1n(Cc2ccc3ccccc3n2)cc[n+]1Cc1ccc2ccccc2c1
inactive: UO-31 renal 69.2% | ACHN renal 61.2% | OVCAR-5 ovarian 24% | OVCAR-4 ovarian 28.6% | HS 578T breast 16.6% | NCI/ADR-RES ovarian 101%
active: SK-MEL-2 melanoma -35.7% | SN12C renal 1.13% | TK-10 renal -5.08% | A498 renal 7.02% | CCRF-CEM leukemia 6.45% | MOLT-4 leukemia 4.42% | SR leukemia -27.1% | RPMI-8226 leukemia -7.1% | OVCAR-8 ovarian 2.38% | SK-OV-3 ovarian -14% | IGROV1 ovarian -14.7% | OVCAR-3 ovarian 5.59% | T-47D breast -0.345%

Cc1cnc(SCc2ccc(Cl)cc2)[nH]c1=S
inactive: SK-MEL-2 melanoma 88.5% | SN12C renal 103% | UO-31 renal 93.9% | TK-10 renal 95.1% | ACHN renal 104% | A498 renal 90.7% | CCRF-CEM leukemia 106% | MOLT-4 leukemia 106% | SR leukemia 89.7% | RPMI-8226 leukemia 101% | OVCAR-8 ovarian 101% | OVCAR-5 ovarian 97.5% | OVCAR-4 ovarian 92.3% | SK-OV-3 ovarian 108% | IGROV1 ovarian 103% | OVCAR-3 ovarian 94.1% | HS 578T breast 112% | NCI/ADR-RES ovarian 103% | T-47D breast 88%

CN(C)C1=NCCN1
inactive: SK-MEL-2 melanoma 81.5% | SN12C renal 104% | UO-31 renal 96.2% | TK-10 renal 93.6% | ACHN renal 111% | A498 renal 107% | CCRF-CEM leukemia 90.2% | MOLT-4 leukemia 92.6% | SR leukemia 108% | RPMI-8226 leukemia 95.2% | OVCAR-8 ovarian 104% | OVCAR-5 ovarian 104% | OVCAR-4 ovarian 114% | SK-OV-3 ovarian 109% | IGROV1 ovarian 104% | OVCAR-3 ovarian 104% | HS 578T breast 106% | NCI/ADR-RES ovarian 106% | T-47D breast 110%

Cc1nc2sc(C(=O)Nc3cccc(Cl)c3C)c(N)c2cc1C(C)O (stereo unspecified)
active: A498 renal 8.96% | OVCAR-3 ovarian -5.67% | NCI/ADR-RES ovarian 7.9%
inactive: SK-MEL-2 melanoma 24.2% | SN12C renal 33.5% | UO-31 renal 48.7% | TK-10 renal 46.3% | ACHN renal 35.7% | CCRF-CEM leukemia 14.2% | MOLT-4 leukemia 13% | SR leukemia 12% | RPMI-8226 leukemia 17.8% | OVCAR-8 ovarian 21.9% | OVCAR-5 ovarian 55.8% | OVCAR-4 ovarian 54.2% | SK-OV-3 ovarian 22.8% | IGROV1 ovarian 31.6% | HS 578T breast 31.8% | T-47D breast 44.4%

CCC1=C[C@H]2CN(CCc3c([nH]c4ccccc34)[C@@](C(=O)OC)(c3cc4c(cc3OC)N(C)[C@H]3[C@@](O)(C(=O)OC)[C@H](OC(C)=O)[C@]5(CC)[C@@H]6C[C@@H]6CN6CC[C@]43[C@@H]65)C2)C1
active: A498 renal -15.2% | CCRF-CEM leukemia -5.97% | MOLT-4 leukemia 4.19% | SR leukemia -9.46% | RPMI-8226 leukemia -25.3% | OVCAR-8 ovarian 8.29% | OVCAR-3 ovarian 0.761%
inactive: SK-MEL-2 melanoma 13.2% | SN12C renal 30.1% | UO-31 renal 14.7% | TK-10 renal 28.9% | ACHN renal 19.1% | OVCAR-5 ovarian 42% | OVCAR-4 ovarian 37.6% | SK-OV-3 ovarian 17.9% | IGROV1 ovarian 21.6% | HS 578T breast 10.8% | NCI/ADR-RES ovarian 28% | T-47D breast 70%

CCOC(=O)c1c(C)nc2c(c1N)/C(=C/c1cccs1)C(=O)N2Cc1ccccc1
active: SR leukemia 9.76% | RPMI-8226 leukemia -21.2%
inactive: SK-MEL-2 melanoma 60% | SN12C renal 73.2% | UO-31 renal 45.6% | TK-10 renal 90.1% | ACHN renal 79.7% | MOLT-4 leukemia 18.8% | OVCAR-8 ovarian 70.7% | OVCAR-5 ovarian 119% | OVCAR-4 ovarian 82.3% | SK-OV-3 ovarian 96.6% | IGROV1 ovarian 48% | OVCAR-3 ovarian 53.2% | HS 578T breast 93.2% | NCI/ADR-RES ovarian 79% | T-47D breast 43%

O=C(O)COc1ccc2c(=O)c3sc4c(=O)c5ccccc5c(=O)c4c3c(=O)c2c1
inactive: SK-MEL-2 melanoma 25.5% | UO-31 renal 43.5% | TK-10 renal 74.8% | ACHN renal 62.7% | CCRF-CEM leukemia 56.8% | MOLT-4 leukemia 45.1% | SR leukemia 26.6% | RPMI-8226 leukemia 43.6% | OVCAR-8 ovarian 43.8% | OVCAR-4 ovarian 27.8% | SK-OV-3 ovarian 88.1% | IGROV1 ovarian 36.6% | NCI/ADR-RES ovarian 40.8% | T-47D breast 74.1%
active: SN12C renal -11.6% | A498 renal -86.9% | OVCAR-5 ovarian -53.7% | OVCAR-3 ovarian 1.75% | HS 578T breast -10.1%

COc1ccc(-c2cn(-c3ccc(Cl)cc3)c(=S)[nH]2)cc1OC
inactive: SK-MEL-2 melanoma 46.9% | SN12C renal 74.3% | UO-31 renal 85.4% | TK-10 renal 72.8% | ACHN renal 67% | A498 renal 94.4% | CCRF-CEM leukemia 84.4% | MOLT-4 leukemia 77.8% | SR leukemia 22.3% | RPMI-8226 leukemia 12.9% | OVCAR-8 ovarian 53% | OVCAR-5 ovarian 64.1% | OVCAR-4 ovarian 86.8% | SK-OV-3 ovarian 79.3% | IGROV1 ovarian 49.4% | OVCAR-3 ovarian 88.4% | HS 578T breast 100% | NCI/ADR-RES ovarian 37% | T-47D breast 68.1%

CCOC(=O)C(=Cc1c(-c2ccccc2)[nH]c2ccccc12)C(=O)OCC
inactive: SN12C renal 65.6% | UO-31 renal 33.5% | TK-10 renal 92.2% | ACHN renal 54% | A498 renal 74.1% | SR leukemia 10% | OVCAR-8 ovarian 39.4% | OVCAR-5 ovarian 98.3% | OVCAR-4 ovarian 49.9% | SK-OV-3 ovarian 94.5% | IGROV1 ovarian 34.7% | OVCAR-3 ovarian 38% | HS 578T breast 59.5% | NCI/ADR-RES ovarian 24.7% | T-47D breast 21.1%
active: SK-MEL-2 melanoma -3.76% | CCRF-CEM leukemia 4.23% | MOLT-4 leukemia 1.38% | RPMI-8226 leukemia -47.8%

[2H]c1cc2c(c([2H])c1F)/C(=C/c1[nH]c(C)c(C(=O)NCCN(CC)CC)c1C)C(=O)N2
inactive: SK-MEL-2 melanoma 14.7% | SN12C renal 24.4% | UO-31 renal 12.3% | TK-10 renal 62.1% | ACHN renal 25.4% | A498 renal 52.6% | CCRF-CEM leukemia 69.5% | MOLT-4 leukemia 20.3% | RPMI-8226 leukemia 30.2% | OVCAR-8 ovarian 63.1% | OVCAR-5 ovarian 28.7% | OVCAR-4 ovarian 40.6% | SK-OV-3 ovarian 14.5% | IGROV1 ovarian 30.4% | OVCAR-3 ovarian 73.3% | HS 578T breast 44.9% | NCI/ADR-RES ovarian 65.7% | T-47D breast 68.7%
active: SR leukemia 0.469%

COC(=O)c1ccc2c(c1)NC(=O)[C@@H]1CCCN21
inactive: SK-MEL-2 melanoma 95% | SN12C renal 101% | UO-31 renal 88.1% | TK-10 renal 127% | ACHN renal 103% | A498 renal 90.4% | CCRF-CEM leukemia 99.5% | MOLT-4 leukemia 84.1% | SR leukemia 81.5% | RPMI-8226 leukemia 96.6% | OVCAR-8 ovarian 97.5% | OVCAR-5 ovarian 112% | OVCAR-4 ovarian 88.4% | SK-OV-3 ovarian 95.2% | IGROV1 ovarian 101% | OVCAR-3 ovarian 102% | HS 578T breast 105% | NCI/ADR-RES ovarian 100% | T-47D breast 86.3%

CNS(=O)(=O)c1cccc(-c2ccc3c4c(n(C)c(=O)c3c2)-c2ccccc2C4=O)c1
active: ACHN renal 0.944% | CCRF-CEM leukemia 6.13% | MOLT-4 leukemia -1.83% | SR leukemia 3.35%
inactive: SK-MEL-2 melanoma 113% | SN12C renal 19.5% | UO-31 renal 35.4% | TK-10 renal 85.5% | A498 renal 72.1% | RPMI-8226 leukemia 30.5% | OVCAR-8 ovarian 43.9% | OVCAR-5 ovarian 95.2% | OVCAR-4 ovarian 92.1% | SK-OV-3 ovarian 71.8% | IGROV1 ovarian 60.8% | OVCAR-3 ovarian 82.6% | HS 578T breast 94.5% | NCI/ADR-RES ovarian 70.7% | T-47D breast 47%
